Experimental data published in PubChem BioAssay (NCI).
The panel holds about 83,000 compounds, 20% with a hit somewhere; the sample as a whole holds those more often.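 The endpoint reported here, percent growth, reads 100 for growth as untreated, 0 for no net growth and -100 for all cells dead.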 Unmarked numbers belong to inactive results. Calls of active or inactive are those of the source.

test system: SW-620 colon; assay: NCI-60 one-dose screen, 48 h (100 = growth as untreated, 0 = no growth, -100 = all killed); settings: 10 µM unless noted
Method: Growth inhibition of the SW-620 human tumor cell line is measured as a screen for anti-cancer activity. Cells are grown in 96 well plates and exposed to the test compound for 48 hours. Compounds are tested at a single concentration, which is 10^-5 M for most compounds. The reported endpoint is percent growth (GI% or GIPRCNT), where numbers from 0 - 100% represent growth inhibition, and numbers from -100% - 0 represent cell death. For example, a value of 40 represents 60% growth inhibition. A value of 0 means no net growth occurred over the course of the experiment. A value of -40 indicates 40% of cells at the beginning of the experiment died by the end of the experiment. A value of -100 means all cells are dead at the end of the experiment.
NCI-60 Human Tumor Cell Lines Screen was performed using the standard one-dose NCI protocol, which is described in more detail at https://dtp.cancer.gov/discovery_development/nci-60/default.htm.
Compounds with GIPRCNT values below 10 were considered active. Activity score was based on GIPRCNT using the following formula: […]
Score is 0 for GIPRCNT values of 100 or above, 50 for GIPRCNT values of 0, and 100 for GIPRCNT values of -100.

| Compound | growth |
| --- | --- |
| CCCCN1CCN(c2ccc3nc(-c4ccc5nc(-c6cc(OC)c(OC)c(OC)c6)[nH]c5c4)[nH]c3c2)CC1 | 60.3% |
| CCOC(=O)c1sc2ccc(NCc3nc[nH]c3C)cc2c1NC(=O)c1cc(OC)c(OC)c(OC)c1 | 79.8% |
| CC1=CC(=O)C(C(C)C)=CC1=Nc1cc(Br)c(O)c(Br)c1 | 27.3% |
| COc1ccc(-c2nnc(-c3ccc4c(c3)nc(-c3ccccc3)n4C3CCCCC3)o2)cc1 | 71.3% |
| O=S(=O)(Nc1ccsc1-c1nc(-c2ccccc2)no1)c1cc(Cl)cc(Cl)c1 | 95.8% |
| CS(=O)(=O)c1ccc(-c2[nH]c3ccc(F)cc3c2/C=N/NC(N)=S)cc1 | 21.3% |
| Cc1cc(C(c2ccccc2)c2ccccc2)ccc1NS(=O)(=O)c1ccccc1 | 101% |
| N=C(N)c1ccc(-c2ccc(-c3ccc(Cl)c(Cl)c3)o2)nc1 | -69.8% (active) |
| CCCCCCCCCCCCCCCCCC1=NCCN1C(=O)OCCO | -76.8% (active) |
| C=C(C=O)C1CCC2(C(=O)O)CCC3(C)C(CCC4C5(C)CCC(O)C(C)(C)C5CCC43C)C12 (stereo not given) | -14.5% (active) |
| COc1ccc(OC)c(C(=O)Nc2cccc(-c3cc(=O)c4ccccc4o3)c2)c1 | 96.8% |
| CCn1c(Sc2nnc(Nc3ccccc3)s2)nc2c1c(=O)n(C)c(=O)n2C | 97.6% |
| CCOC(=O)c1nnn(C(Cc2ccccc2Cl)C(=O)OCC)c1C (stereo not given) | 98% |
| Cc1csc(NC(=O)c2sc3nc(-c4cccs4)ccc3c2N)n1 | 99.4% |
| CC(=O)Nc1ccc(-c2cc3c(NCc4ccc(F)cc4)ncnc3s2)cc1 | 97.7% |
| NC(=O)c1c(NC(=O)c2ccccn2)sc2c1CCC(=O)C2 | 14.7% |
| COc1ccc(Oc2nc(Nc3ccc(N4CCOCC4)nc3)ncc2NC(=O)c2cc(OC)cc(OC)c2)cc1 | 75.8% |
| Cc1cc(-c2ccccc2)cc(SC#N)[n+]1[O-] | 38.1% |
| CN1CCN(C(=O)[C@]23CCC(C)(C)C[C@@H]2C2=CC[C@@H]4[C@@]5(C)Cc6c([nH]c7ccccc67)C(C)(C)[C@@H]5CC[C@@]4(C)[C@]2(C)CC3)CC1 | 96.4% |
| COc1ccc(O)c(-c2cc(-c3ccccc3)c(C#N)c(=O)[nH]2)c1 | 105% |

| Compound | growth |
| --- | --- |
| CCCCn1c(=O)[nH]c(N)c(C(c2ccc(F)cc2)c2c(N)[nH]c(=O)n(CCCC)c2=O)c1=O | 91.1% |
| NS(=O)(=O)c1cn(-c2ncnc3nc[nH]c23)ccc1=O | 95.1% |
| O=c1oc2ccc(Cl)cc2cc1-c1cs/c(=N/N=C\c2ccc(Cl)cc2)n1/N=C/c1ccc(Cl)cc1 | 104% |
| CCCCN(Cc1ccc(C(=O)NO)cc1)C(=O)Nc1ccc(OCCCCCCCCCn2cc(CCCCC(=O)N[C@H](C(=O)N3C[C@H](O)C[C@H]3C(=O)NCc3ccc(-c4scnc4C)cc3)C(C)(C)C)nn2)cc1 | 30.7% |
| CCN(CC)CC(O)CNc1c2ccc(Cl)cc2nc2ccc(OC)cc12 (stereo not given) | -37% (active) |
| C=C1C(=O)O[C@H]2[C@H]1CC/C(COC(=O)NCc1ccc(Cn3c(=O)sn(CCCCl)c3=O)cc1)=C\CC[C@@]1(C)O[C@@H]21 | -51.9% (active) |
| N=C(N)c1ccc(-c2ccc(-c3ccc(Cl)cc3Cl)o2)cc1 | -67.3% (active) |
| COc1ccc(-n2nnc(C(=O)NCCc3c[nH]c4ccc(F)cc34)c2C)cc1 | 101% |
| CCNCCNc1cc(-c2ccc(C(=O)OC)cc2)c(C#N)c2nc3ccccc3n12 | 2.26% (active) |
| CCOc1ccc2nc(-c3cccc(OCC(=O)NC(C)C)c3)nc(Nc3ccc(-c4cn[nH]c4)cc3)c2c1 | 7.06% (active) |
| N#Cc1c(Oc2ccc([N+](=O)[O-])cc2)nc2sc3cc(Cl)ccc3n2c1=N | 93.1% |
| CCCCCCNC(=O)c1cc(NCc2cc(O)ccc2O)ccc1O | 76.8% |
| CN(C)c1ccc(C#Cc2c(F)cccc2Cl)cc1 | 96% |
| Fc1ccc(Nc2ccc3cc(OCCCN4CCOCC4)ccc3n2)cc1F | 10% |
| CN1C[C@@H](c2ccc(Cl)cc2)[C@]2(NC(=S)N(c3ccc(F)c(Cl)c3)C2=O)[C@@]12C(=O)NC1C=CC(Cl)=C[C@H]12 (stereo not given in full) | 62.2% |
| COc1ccc(/C(C)=C(\c2ccc(Cl)cc2)c2ccc(OCCN3CCCCC3)cc2)cc1F | 22.1% |
| CCNCCNc1cc(-c2ccc(C(F)(F)F)cc2)c(C#N)c2nc3cc(Cl)c(Cl)cc3n12 | -81.8% (active) |
| COc1cc(C2CC(=O)Nc3n[nH]c(-c4ccccc4)c32)cc(OC)c1OC (stereo not given) | 44.5% |
| CC(C)(C)OC(=O)N1Cc2cc3ccccc3nc2C1CO (stereo not given) | 94.5% |
| Clc1ccc(-c2nnc(-c3ccco3)o2)cc1 | 99.5% |
